This is an account of results in PubChem BioAssay (EPA / NIEHS).

Structures are written as SMILES. Where “and” joins values, the source holds several entries; their conditions need not be identical. Equal values may be shown once. Calls of active or inactive are those of the source. The calls were made as follows: active = hit-call score of the fitted dose curve at least 0.9, where 1 is the maximum; inconclusive = response in the unintended direction; inactive = score below 0.9.

This test in a line: IUF_NPC2-5_cytotoxicity_120hr: Cytotoxicity Assessment at 120 hours in the Leibniz Research Institute for Environmental Medicine (IUF) Neural Progenitor Cell Migration and Differentiation Assay (NPC2-5) (AID 2284307).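 As to AC50: LDH released into supernatant as membrane damage marker via resorufin fluorescence.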 As for the experimental part: IUF_NPC2-5 is a cell-based, multiplexed assay that uses hNPC, a human primary neural progenitor cells, with measurements taken at 72 or 120 hours after chemical dosing in a 96-well plate. Human neural progenitor cells (hNPC) are generated from human fetal brain cortex at gestational week (GW) 16-19. In the neural progenitor cell migration and differentiation assay (NPC2-5), hNPCs grown as spheres are plated on an extracellular matrix and migrate and differentiate out of the sphere core. The processes radial glia migration, neuronal and oligodendrocyte migration as well as neuronal differentiation, neuronal morphology and oligodendrocyte differentiation are studied using automated phase contrast imaging and automated fluorescence imaging in combination with high content image analysis. In parallel, the cell viability is assessed using an alamar blue viability assay and the cytotoxicity using a lactate dehydrogenase dependent membrane integrity assay.IUF_NPC2-5_cytotoxicity_120hr is one of 12 assay components measured from the IUF_NPC2-5 assay. It is designed to measure cytotoxicity at 120hr due to loss of membrane integrity. LDH measurements are performed from medium supernatants of each well and are based on the reduction of resazurin to resorufin measured as fluorescence signal (relative fluorescence unit) in a multiplate reader. Data from the IUF_NPC2-5_cytotoxicity_120hr component was analyzed at the endpoint IUF_NPC2-5_cytotoxicity_120hr in the positive analysis fitting direction relative to the dynamic range and baseline of activity. Using a type of viability reporter, gain-of-signal activity can be used to understand cytotoxicity effects.
Culture protocol: After the cell expansion period the cells are cultured for up to four weeks in which they are passaged every week as described in 3.6. Between one to three days after passaging spheres at a size of 0.3 mm are picked for the test method. For the assessment of neural progenitor cell migration and differentiation, the spheres are plated on poly-D-lysine/laminin coated 96-well flat bottom plates in differentiation medium (N2) to initiate migration and differentiation. Thereby one 0.3 mm big sphere is plated in the middle of a well. The differentiation medium consists of DMEM and Ham's F12 at a ratio of 3 to 1 supplemented with 1% N2 and 1% penicillin and streptomycin. Within 5 days NPCs radially migrate out of the sphere core and differentiate into radial glia cells (nestin positive), neurons (TUBB3 positive), oligodendrocytes (O4 positive) and astrocytes (GFAP positive). Cultivation during the test method is performed at 37C and 5% CO2 at a ph of 7.2-7.6.Exposure: 0.3 mm big hNPC are plated in the already prepared test conditions. Exposure starts at day 0 of differentiation and is continued over five days of differentiation until the experiment is terminated. Cells are fed with fresh medium at day 3 of differentiation. Therefore, half of the test condition solution (e.g. solvent control or compound dilution) is replaced by freshly prepared test condition solution.Test Method: Migration distance and cytotoxicity is determined after 72 hours based on brightfield images of each well. The assay is terminated by the assessment of cell viability and cytotoxicity as well as cell fixation after 120 h. Immunocytochemistry is performed for Hoechst positive nuclei, TUBB3 positive neurons and O4 positive oligodendrocytes. On the ICC images, migration after 120 hours, neuronal and oligodendrocyte number, neuronal morphology and neuron/oligodendrocyte specific migration is assessed. immunocytochemical staining (ICC) generates an image for each sphere. The plates are scanned using an automated high content imaging device and all nuclei and their positions are determined automatically based on their intensity and size. Images are imported to the Omnisphero software to run the image analysis that measures the following endpoints. […]
As for `C=C(C)[C@H]1Cc2c(ccc3c2O[C@@H]2COc4cc(OC)c(OC)cc4[C@@H]2C3=O)O1`, the compound was classed as inactive. With `O=[N+]([O-])c1cc(C(F)(F)F)c(Cl)c([N+](=O)[O-])c1Nc1ncc(C(F)(F)F)cc1Cl`, the half-maximal activity concentration (AC50) – broadly, the concentration at which the activity in the assay is half-maximal – is 1.08 µM (active).

With `CC1=NNC(=O)N(/N=C/c2cccnc2)C1`, the compound was classed as inactive. For the compound `COP(=O)(OC)OC(Br)C(Cl)(Cl)Br` (centres undefined), the AC50 is 70.1 µM (active).

Take `CCCCSP(=O)(SCCCC)SCCCC`: the compound was classed as inactive.

For `S=C1NCCN1`, the call was inactive. As to `CCOP(=O)(OCC)Oc1cc(C)nc(C(C)C)n1`, the call was inactive.

For the compound `COP(=O)(OC)C(O)C(Cl)(Cl)Cl` (centres undefined), the compound was classed as inactive. `CCOP(=S)(OCC)SCCSCC`: the result was inactive.

With `CN1COCN(Cc2cnc(Cl)s2)C1=N[N+](=O)[O-]`, the outcome was inactive. `COP(=O)(NC(C)=O)SC` (centres undefined): the call was inactive. As to `CCOC(=O)CC(SP(=O)(OC)OC)C(=O)OCC` (centres undefined), the call was inactive. As for `CCCSP(=O)(OCC)SCCC`, the compound was called inactive.

Regarding `CCOP(=S)(OCC)Oc1cc(C)nc(C(C)C)n1`, the compound was classed as inactive. Take `CCOP(=S)(OCC)OC(Cl)C(Cl)(Cl)Cl` (centres undefined): the call was inactive. Turning to `CON=C(C(=O)OC)c1ccccc1CON=C(C)c1cccc(C(F)(F)F)c1`, the result was inactive. Turning to `C[N+]1(C)CCCCC1`, the AC50 was 0.0969 µM (active). `CC(C)N(C(=O)SCC(Cl)=C(Cl)Cl)C(C)C`: the outcome was inactive.

Take `CSC1=N[C@@](C)(c2ccccc2)C(=O)N1Nc1ccccc1`: the call was inactive.

With `CN(C)[C@@H]1C(=O)C(C(N)=O)=C(O)[C@@]2(O)C(=O)C3=C(O)c4c(O)cccc4[C@@](C)(O)[C@H]3[C@H](O)[C@@H]12`, the concentration at half-maximal activity (AC50) is 25.8 µM (active). Regarding `CC(=NC#N)N(C)Cc1ccc(Cl)nc1`, the result was inactive. For the compound `CCOP(=S)(Oc1cnc(C(C)(C)C)nc1)OC(C)C` (centres undefined), the result was inactive.

Take `CCOP(=O)(NC(C)C)Oc1ccc(SC)c(C)c1` (centres undefined): the outcome was inactive. Turning to `CC[C@H](C)[C@H]1O[C@]2(C=C[C@@H]1C)C[C@@H]1C[C@@H](C/C=C(\C)[C@@H](O[C@H]3C[C@H](OC)[C@@H](O[C@H]4C[C@H](OC)[C@@H](NC)[C@H](C)O4)[C@H](C)O3)[C@@H](C)/C=C/C=C3\CO[C@@H]4[C@H](O)C(C)=C[C@@H](C(=O)O1)[C@]34O)O2`, the AC50 is 1.05 µM (active) and 1.48 µM (active).
